Reference: ChEMBL document CHEMBL1961873, “Compounds: GSK PKIS; Assays: Nanosyn kinase panel” (2012)

Assays:
[1] = target: Calcium/calmodulin-dependent protein kinase type II subunit alpha (Homo sapiens) (UniProt Q9UQM7); details: at 1 µM;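 also: reported value is a mean percent inhibition of CAMK2A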
[2] = target: Calcium/calmodulin-dependent protein kinase type II subunit delta (Homo sapiens) (UniProt Q13557); details: at 0.1 µM
[3] = target: Calcium/calmodulin-dependent protein kinase type II subunit delta (Homo sapiens) (UniProt Q13557); details: at 1 µM
[4] = target: T1, Calcium/calmodulin-dependent protein kinase type IV (Homo sapiens) (UniProt Q16566); details: at 0.1 µM
T1 sequence (whole entry): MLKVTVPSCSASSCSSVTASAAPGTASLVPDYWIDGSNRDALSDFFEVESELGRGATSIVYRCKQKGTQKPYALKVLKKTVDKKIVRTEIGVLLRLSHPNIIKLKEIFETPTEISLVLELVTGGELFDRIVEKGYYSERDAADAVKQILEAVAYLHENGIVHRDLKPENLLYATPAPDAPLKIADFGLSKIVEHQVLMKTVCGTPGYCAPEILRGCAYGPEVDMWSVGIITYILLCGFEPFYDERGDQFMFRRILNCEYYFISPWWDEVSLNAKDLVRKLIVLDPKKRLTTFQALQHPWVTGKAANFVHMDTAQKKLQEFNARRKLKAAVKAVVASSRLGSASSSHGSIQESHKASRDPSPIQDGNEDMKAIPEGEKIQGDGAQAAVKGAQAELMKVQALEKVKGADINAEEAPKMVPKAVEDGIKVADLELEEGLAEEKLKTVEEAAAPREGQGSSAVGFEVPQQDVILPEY

[5] = target: T1, Calcium/calmodulin-dependent protein kinase type IV (Homo sapiens); details: at 1 µM
[6] = target: T2, Serine/threonine-protein kinase Chk1 (Homo sapiens) (UniProt O14757); details: at 0.1 µM
T2 sequence (whole entry): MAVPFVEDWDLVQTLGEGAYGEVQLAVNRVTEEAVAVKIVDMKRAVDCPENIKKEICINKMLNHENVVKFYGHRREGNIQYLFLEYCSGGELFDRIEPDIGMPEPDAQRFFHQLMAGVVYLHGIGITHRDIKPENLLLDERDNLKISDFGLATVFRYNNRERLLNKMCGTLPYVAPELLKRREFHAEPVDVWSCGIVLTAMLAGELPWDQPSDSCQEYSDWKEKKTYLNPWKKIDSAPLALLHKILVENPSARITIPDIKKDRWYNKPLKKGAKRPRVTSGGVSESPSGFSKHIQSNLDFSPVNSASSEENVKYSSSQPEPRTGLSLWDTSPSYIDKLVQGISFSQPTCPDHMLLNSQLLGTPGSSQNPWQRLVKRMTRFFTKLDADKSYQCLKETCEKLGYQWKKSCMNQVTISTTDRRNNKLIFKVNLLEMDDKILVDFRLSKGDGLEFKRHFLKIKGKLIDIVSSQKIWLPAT

[7] = target: T2, Serine/threonine-protein kinase Chk1 (Homo sapiens); details: at 1 µM
[8] = target: Serine/threonine-protein kinase Chk2 (Homo sapiens) (UniProt O96017); details: at 0.1 µM
[9] = target: Serine/threonine-protein kinase Chk2 (Homo sapiens) (UniProt O96017); details: at 1 µM
[10] = target: Death-associated protein kinase 1 (Homo sapiens) (UniProt P53355); details: at 0.1 µM
Sequence of Death-associated protein kinase 1 (Homo sapiens) (P53355 whole entry, looked up): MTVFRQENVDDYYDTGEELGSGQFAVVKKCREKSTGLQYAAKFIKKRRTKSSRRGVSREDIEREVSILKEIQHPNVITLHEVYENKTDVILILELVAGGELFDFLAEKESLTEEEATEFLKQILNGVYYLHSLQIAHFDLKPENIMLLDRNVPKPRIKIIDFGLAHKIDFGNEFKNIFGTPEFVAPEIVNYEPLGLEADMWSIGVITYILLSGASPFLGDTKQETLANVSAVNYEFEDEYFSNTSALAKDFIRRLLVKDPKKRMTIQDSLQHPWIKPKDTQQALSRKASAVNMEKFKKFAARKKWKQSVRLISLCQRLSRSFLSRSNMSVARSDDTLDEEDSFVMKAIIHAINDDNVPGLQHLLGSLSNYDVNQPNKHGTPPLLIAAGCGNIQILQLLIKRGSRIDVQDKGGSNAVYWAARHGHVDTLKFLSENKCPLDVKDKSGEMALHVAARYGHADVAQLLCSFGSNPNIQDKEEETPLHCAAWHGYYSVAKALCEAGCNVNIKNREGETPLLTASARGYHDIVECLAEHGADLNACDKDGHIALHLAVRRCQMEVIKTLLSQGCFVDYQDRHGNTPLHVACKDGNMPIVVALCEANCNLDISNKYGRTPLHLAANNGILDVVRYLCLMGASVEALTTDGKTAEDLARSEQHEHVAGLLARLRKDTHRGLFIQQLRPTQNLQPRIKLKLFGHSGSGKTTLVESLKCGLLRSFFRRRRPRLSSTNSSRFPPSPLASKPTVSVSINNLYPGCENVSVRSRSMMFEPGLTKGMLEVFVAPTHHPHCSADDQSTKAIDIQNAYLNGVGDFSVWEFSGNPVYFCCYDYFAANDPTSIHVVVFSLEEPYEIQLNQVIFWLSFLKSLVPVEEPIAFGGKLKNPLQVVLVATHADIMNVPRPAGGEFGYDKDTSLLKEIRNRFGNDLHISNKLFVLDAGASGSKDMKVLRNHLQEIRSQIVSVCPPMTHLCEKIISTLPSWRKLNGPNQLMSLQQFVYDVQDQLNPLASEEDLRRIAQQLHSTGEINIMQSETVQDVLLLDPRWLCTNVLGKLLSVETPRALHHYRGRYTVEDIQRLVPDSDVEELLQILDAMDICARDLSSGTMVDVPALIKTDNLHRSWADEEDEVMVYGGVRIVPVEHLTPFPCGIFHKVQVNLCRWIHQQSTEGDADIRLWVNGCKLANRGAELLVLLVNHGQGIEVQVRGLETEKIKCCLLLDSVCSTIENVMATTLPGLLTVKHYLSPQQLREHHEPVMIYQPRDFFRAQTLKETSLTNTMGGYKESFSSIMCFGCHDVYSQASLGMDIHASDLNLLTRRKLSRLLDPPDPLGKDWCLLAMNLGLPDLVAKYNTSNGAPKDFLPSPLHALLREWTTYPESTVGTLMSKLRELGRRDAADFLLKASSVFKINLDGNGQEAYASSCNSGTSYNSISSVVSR

[11] = target: Death-associated protein kinase 1 (Homo sapiens) (UniProt P53355); details: at 1 µM
[12] = target: T3, Serine/threonine-protein kinase DCLK2 (Homo sapiens) (UniProt Q8N568); details: at 0.1 µM
T3 sequence (whole entry): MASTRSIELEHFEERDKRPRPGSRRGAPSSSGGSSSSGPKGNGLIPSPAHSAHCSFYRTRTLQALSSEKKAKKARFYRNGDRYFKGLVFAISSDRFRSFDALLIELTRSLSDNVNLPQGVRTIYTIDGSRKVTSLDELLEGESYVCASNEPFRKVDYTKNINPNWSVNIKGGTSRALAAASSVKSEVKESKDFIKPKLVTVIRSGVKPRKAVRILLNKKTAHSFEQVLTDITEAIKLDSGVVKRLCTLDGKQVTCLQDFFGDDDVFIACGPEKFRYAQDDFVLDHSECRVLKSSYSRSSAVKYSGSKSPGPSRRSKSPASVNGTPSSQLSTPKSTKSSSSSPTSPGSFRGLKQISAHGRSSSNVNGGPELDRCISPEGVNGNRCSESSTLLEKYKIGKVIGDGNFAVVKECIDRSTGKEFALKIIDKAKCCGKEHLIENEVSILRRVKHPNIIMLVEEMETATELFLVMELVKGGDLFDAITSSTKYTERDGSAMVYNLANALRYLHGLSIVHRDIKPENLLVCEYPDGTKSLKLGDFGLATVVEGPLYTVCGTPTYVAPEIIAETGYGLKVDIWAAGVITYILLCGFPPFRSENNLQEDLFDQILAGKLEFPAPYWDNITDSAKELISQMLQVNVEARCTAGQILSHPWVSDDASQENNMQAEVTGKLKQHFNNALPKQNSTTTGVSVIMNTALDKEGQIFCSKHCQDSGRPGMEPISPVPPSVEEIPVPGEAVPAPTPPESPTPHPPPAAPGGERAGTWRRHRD

[13] = target: T3, Serine/threonine-protein kinase DCLK2 (Homo sapiens); details: at 1 µM
[14] = target: MAP kinase-activated protein kinase 2 (Homo sapiens) (UniProt P49137); details: at 0.1 µM
Sequence of MAP kinase-activated protein kinase 2 (Homo sapiens) (P49137 whole entry, looked up): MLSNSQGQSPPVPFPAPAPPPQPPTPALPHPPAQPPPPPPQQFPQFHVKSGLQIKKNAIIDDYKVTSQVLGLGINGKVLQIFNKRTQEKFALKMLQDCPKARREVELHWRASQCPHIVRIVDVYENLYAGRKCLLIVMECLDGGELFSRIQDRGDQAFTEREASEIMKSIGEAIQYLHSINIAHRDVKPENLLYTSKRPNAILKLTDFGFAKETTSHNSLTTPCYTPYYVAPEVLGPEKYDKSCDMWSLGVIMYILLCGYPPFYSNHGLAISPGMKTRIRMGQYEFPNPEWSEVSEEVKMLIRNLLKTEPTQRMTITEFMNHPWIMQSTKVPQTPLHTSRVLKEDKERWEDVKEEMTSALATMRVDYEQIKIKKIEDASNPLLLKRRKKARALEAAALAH

[15] = target: MAP kinase-activated protein kinase 2 (Homo sapiens) (UniProt P49137); details: at 1 µM
[16] = target: MAP kinase-activated protein kinase 3 (Homo sapiens) (UniProt Q16644); details: at 0.1 µM
Sequence of MAP kinase-activated protein kinase 3 (Homo sapiens) (Q16644 whole entry, looked up): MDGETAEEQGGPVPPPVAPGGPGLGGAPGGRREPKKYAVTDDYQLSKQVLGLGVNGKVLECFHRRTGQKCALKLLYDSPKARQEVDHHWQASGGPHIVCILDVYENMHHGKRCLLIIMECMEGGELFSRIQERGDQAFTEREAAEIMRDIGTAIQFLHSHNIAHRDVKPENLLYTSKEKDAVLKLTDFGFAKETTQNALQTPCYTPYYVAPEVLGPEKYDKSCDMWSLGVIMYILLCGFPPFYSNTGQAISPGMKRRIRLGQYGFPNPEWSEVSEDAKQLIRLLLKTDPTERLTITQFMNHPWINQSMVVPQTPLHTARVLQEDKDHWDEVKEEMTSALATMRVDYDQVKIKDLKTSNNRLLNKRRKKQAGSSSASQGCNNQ

[17] = target: MAP kinase-activated protein kinase 3 (Homo sapiens) (UniProt Q16644); details: at 1 µM
[18] = target: Serine/threonine-protein kinase MARK1 (Homo sapiens) (UniProt Q9P0L2); details: at 0.1 µM
Sequence of Serine/threonine-protein kinase MARK1 (Homo sapiens) (Q9P0L2 whole entry, looked up): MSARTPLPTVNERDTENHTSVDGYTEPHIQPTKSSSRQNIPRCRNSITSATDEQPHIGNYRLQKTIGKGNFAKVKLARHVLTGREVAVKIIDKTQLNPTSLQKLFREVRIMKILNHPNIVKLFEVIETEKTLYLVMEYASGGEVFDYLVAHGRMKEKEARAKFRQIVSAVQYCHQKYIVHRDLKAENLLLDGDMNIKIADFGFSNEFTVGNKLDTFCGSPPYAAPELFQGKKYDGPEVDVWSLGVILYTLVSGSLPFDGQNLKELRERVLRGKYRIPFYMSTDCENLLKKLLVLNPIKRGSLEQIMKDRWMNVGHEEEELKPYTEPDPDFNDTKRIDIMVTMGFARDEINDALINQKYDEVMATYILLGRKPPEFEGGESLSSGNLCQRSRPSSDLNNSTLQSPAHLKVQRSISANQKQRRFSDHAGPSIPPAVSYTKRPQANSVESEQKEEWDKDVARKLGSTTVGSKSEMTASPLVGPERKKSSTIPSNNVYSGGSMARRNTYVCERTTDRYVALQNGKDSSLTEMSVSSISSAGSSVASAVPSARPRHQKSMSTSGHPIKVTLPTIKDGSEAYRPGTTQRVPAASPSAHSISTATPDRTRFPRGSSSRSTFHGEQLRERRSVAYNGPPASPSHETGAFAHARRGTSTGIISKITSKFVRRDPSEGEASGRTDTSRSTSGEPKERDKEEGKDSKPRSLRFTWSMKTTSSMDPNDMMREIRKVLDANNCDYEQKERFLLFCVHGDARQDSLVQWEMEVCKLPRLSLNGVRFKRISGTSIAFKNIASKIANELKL

[19] = target: Serine/threonine-protein kinase MARK1 (Homo sapiens) (UniProt Q9P0L2); details: at 1 µM
[20] = target: MAP/microtubule affinity-regulating kinase 3 (Homo sapiens) (UniProt P27448); details: at 0.1 µM;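 also: mean percent inhibition of MARK3 kinase activity, measured within the GSK PKIS screening panel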
Sequence of MAP/microtubule affinity-regulating kinase 3 (Homo sapiens) (P27448 whole entry, looked up): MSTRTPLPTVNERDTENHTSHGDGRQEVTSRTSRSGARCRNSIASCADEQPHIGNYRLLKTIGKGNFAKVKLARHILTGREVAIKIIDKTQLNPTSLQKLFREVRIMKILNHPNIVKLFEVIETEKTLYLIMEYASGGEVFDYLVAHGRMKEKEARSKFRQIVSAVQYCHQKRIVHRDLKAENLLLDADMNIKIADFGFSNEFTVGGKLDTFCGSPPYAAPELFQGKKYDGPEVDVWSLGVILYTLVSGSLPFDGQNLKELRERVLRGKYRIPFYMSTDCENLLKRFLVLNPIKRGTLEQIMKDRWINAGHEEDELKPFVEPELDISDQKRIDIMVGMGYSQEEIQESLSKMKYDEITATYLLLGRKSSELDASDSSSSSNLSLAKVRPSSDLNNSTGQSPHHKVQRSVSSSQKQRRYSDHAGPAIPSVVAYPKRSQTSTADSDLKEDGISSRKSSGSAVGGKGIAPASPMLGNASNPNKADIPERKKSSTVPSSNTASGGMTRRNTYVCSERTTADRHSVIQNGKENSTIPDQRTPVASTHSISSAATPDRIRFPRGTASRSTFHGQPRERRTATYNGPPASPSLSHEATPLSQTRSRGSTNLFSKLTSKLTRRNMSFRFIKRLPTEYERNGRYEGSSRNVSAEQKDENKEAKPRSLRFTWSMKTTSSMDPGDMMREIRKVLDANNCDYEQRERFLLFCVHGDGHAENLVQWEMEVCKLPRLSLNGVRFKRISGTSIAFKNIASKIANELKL

Sequence of Calcium/calmodulin-dependent protein kinase type II subunit alpha (Homo sapiens) (Q9UQM7 whole entry): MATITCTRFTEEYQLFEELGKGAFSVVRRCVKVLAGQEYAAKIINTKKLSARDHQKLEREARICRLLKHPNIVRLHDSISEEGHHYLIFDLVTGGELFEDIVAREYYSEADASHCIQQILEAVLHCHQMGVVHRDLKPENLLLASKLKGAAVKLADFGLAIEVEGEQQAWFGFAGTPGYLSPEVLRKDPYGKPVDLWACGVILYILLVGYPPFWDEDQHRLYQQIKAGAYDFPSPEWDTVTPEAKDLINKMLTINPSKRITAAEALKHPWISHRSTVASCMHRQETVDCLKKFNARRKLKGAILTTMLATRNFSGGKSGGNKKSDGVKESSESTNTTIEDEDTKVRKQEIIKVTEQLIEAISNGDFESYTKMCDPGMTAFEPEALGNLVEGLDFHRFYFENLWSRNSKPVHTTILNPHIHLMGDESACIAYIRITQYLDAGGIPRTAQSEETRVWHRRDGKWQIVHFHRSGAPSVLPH
Sequence of Calcium/calmodulin-dependent protein kinase type II subunit delta (Homo sapiens) (Q13557 whole entry): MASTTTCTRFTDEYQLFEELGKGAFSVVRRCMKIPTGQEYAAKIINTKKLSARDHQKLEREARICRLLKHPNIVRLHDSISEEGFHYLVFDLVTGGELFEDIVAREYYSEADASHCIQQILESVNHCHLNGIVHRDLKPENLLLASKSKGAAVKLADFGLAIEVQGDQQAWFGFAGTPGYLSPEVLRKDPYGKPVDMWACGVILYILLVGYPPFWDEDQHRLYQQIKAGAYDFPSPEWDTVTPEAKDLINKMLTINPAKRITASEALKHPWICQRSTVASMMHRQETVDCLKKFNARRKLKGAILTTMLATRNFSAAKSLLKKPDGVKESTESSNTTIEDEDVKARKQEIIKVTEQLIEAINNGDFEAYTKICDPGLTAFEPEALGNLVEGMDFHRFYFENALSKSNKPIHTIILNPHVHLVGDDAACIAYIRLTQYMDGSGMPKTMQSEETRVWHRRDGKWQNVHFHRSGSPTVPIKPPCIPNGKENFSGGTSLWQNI

SMILES | inhibition [1] | inhibition [2] | inhibition [3] | inhibition [4] | inhibition [5] | inhibition [6] | inhibition [7] | inhibition [8] | inhibition [9] | inhibition [10] | inhibition [11] | inhibition [12] | inhibition [13] | inhibition [14] | inhibition [15] | inhibition [16] | inhibition [17] | inhibition [18] | inhibition [19] | inhibition [20]
CS(=O)(=O)CCNCc1ccc(-c2ccc3ncnc(Nc4ccc(OCc5cccc(F)c5)c(C(F)(F)F)c4)c3c2)o1 | 3.37% | 3.17% | 2.68% | 0.52% | -0.06% | 8.99% | 11.5% | 6.84% | 7.75% | 11.7% | 12.3% | 3.73% | 0.98% | 4.67% | 4.5% | 10% | 11.2% | 3.68% | 3.33% | 1.95%
Nc1ncnc2occ(-c3ccc(NC(=O)Nc4cccc(C(F)(F)F)c4)cc3)c12 | 1.03% | 3.02% | 2.75% | -0.91% | 4.17% | 6.67% | 5.24% | 3.95% | 6.09% | 8.33% | 4.16% | 0.41% | 1.61% | 3.79% | 3.15% | 9.11% | 20.7% | 3.95% | 8.44% | 3.75%
[O-][S+]1CCN(Cc2ccc(-c3ccc4ncnc(Nc5ccc(OCc6ccccc6)c(F)c5)c4c3)o2)CC1 | 2.39% | 2.36% | 2.19% | 0.91% | 0.5% | 0.15% | 3.65% | 2.23% | 7.61% | 2.43% | 3.11% | 1.91% | 3.92% | 0.41% | 0.42% | 0.85% | 3.94% | 1.63% | 2.55% | 2.88%
COc1ccccc1Nc1ncc(-c2ccccc2)o1 | 0.2% | 3.81% | 4.92% | 0.89% | -8.72% | -2.97% | -2.91% | -2.63% | -3.53% | -1.69% | -4.43% | 2.18% | 0.52% | -0.33% | -1.84% | 0.93% | 1.35% | 2.73% | 5.68% | 4.5%
CCn1c(-c2nonc2N)nc2c(N3CCCC3)nccc21 | -3.88% | -2.38% | -0.97% | -0.74% | -0.33% | 2.68% | 0.57% | -2.44% | -2.51% | 0.86% | 0.8% | -6.15% | 4.26% | -1.28% | -1.63% | -0.94% | -1.73% | 0.71% | 2.75% | 1.92%
O=C1NC(=O)C(N2CCc3ccccc32)=C1c1ccc(Cl)cc1 | 2.12% | 4.21% | 5.17% | 0.68% | 0.58% | 9.38% | 12.7% | 8.35% | 8.52% | 11.1% | 13.8% | 1.5% | 1.94% | 4.64% | 5.01% | 10.4% | 10.3% | 3.93% | 5.85% | 5.98%
CCn1c(-c2nonc2N)nc2cncc(C(=O)N3CCNCC3)c21 | 4.17% | 4.29% | 6.57% | -0.66% | 1.55% | 6.55% | 13.8% | 2.96% | 5.6% | 8.7% | 8.15% | 0.84% | 1.96% | 2.84% | 5.04% | 6.65% | 10.7% | 2.63% | 3.48% | 5.76%
Cc1ccc(NC(=O)c2ccnc(N3CCCC3)c2)cc1-c1ccc(C(=O)NCC2CC2)cc1 | 5.72% | 4.6% | 7.16% | -0.3% | 2.35% | 3.53% | 7.14% | 3.26% | 4.85% | 2.4% | 5.74% | -1.99% | -0.35% | 0.7% | 1.5% | 19.9% | 30.2% | 5.49% | 8.31% | 6.19%
CCCN1CCC=C(c2ccc(Nc3nc(Nc4ccccc4C(N)=O)c4cc[nH]c4n3)c(C)c2)C1 | 8.19% | 5.36% | 20.6% | -0.28% | 9.19% | 1.09% | 8.05% | 13.1% | 51.3% | 6.81% | 6.22% | -0.54% | 3.15% | 2.63% | 4.94% | 3.15% | 6.16% | 2.76% | 16.1% | 2.37%
O=C1NC(=O)C(c2ccccc2Cl)=C1Nc1cccc(O)c1 | 5.26% | 3.96% | 11.7% | 0.91% | 1.07% | -0.11% | 1.92% | 1.18% | 2.39% | 3.2% | 3.55% | -0.07% | 1.16% | 1.27% | 1.05% | 1.45% | 1.77% | 1.97% | 8.19% | 1.72%
COc1ccc(-c2ccncc2)cc1C(N)=O | 3.32% | 3.92% | 8.26% | -1.04% | 0.03% | 8.46% | 10.1% | 8.96% | 12.5% | 14% | 12.2% | -0.69% | 3.38% | 5.44% | 6.42% | 9.46% | 12.5% | 2.8% | 4.12% | 3.29%
COc1cc2c(cc1Nc1nc(N3CCc4ccccc43)c3cc[nH]c3n1)N(C(=O)CN(C)C)CC2 | 4.08% | 3.43% | 2.99% | 2.17% | 3.69% | 0.15% | 3.74% | 1.34% | 7.08% | 2.95% | 5.32% | -0.1% | -1.1% | 1.24% | 1.57% | 1.99% | 0.18% | 1.84% | 3.15% | 4.35%
Cc1cc(O)cc(C)c1/C=C/c1cncc(-c2nn[nH]n2)c1 | 3.79% | 4.52% | 4.7% | -0.07% | -1.05% | -7.2% | 2.19% | 3.38% | 5.57% | 3.16% | 3.95% | -1.23% | -3.21% | 2.39% | 1.49% | 6.11% | 4.25% | 4.55% | 5.09% | 5.87%
